Bioassay records (PubChem BioAssay)
Only some compounds are listed: those with a hit (about 2.8% of all), similar ones and a draw of the others.
Pol beta inh: qHTS Assay for Inhibitors of DNA Polymerase Beta; P06746; Pol beta primer extension/strand displacement, fluorescence kinetic; Potency, µM (doses to about 114 µM), without a hit: at the top dose activity change, negative = inhibition, hits mostly inhibitors; 340,000 tested, 1.3% active; note: potency is the fitted concentration of half-maximal effect; % is set by controls: 0 for no effect and ±100 for the full control effect
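Values derive from four-parameter Hill fits of normalized kinetic data: reads at 0 and 10 min following addition of 50 nM substrate to 10 nM Pol beta preincubated 15 min with compound.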
Pol iota inh: qHTS for Inhibitors of Polymerase Iota; DNA polymerase iota (Homo sapiens), Q9UNA4; Pol iota fluorescent replication assay, 10 min; Potency, µM (doses to about 115 µM), inactives show at the highest dose activity, negative = inhibition, most hits filed as inhibitors; 390,000 tested, 1% active; AID 588590, 2011; note: potency is the fitted concentration of half-maximal effect
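Fluorescent replication assay read twice, at 0 min and 10 min after adding 50 nM (final) substrate. Enzyme (10 nM) and compounds were first incubated 15 min at room temperature; enzyme-free buffer wells were negative controls.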
POLK inh: qHTS for Inhibitors of Polymerase Kappa | DNA polymerase kappa (Homo sapiens), Q9UBT6 | 400,000 tested, 0.53% active | Potency, µM (doses to about 107 µM), for the others: top-dose activity, negative = inhibition, actives largely listed as inhibitors | purified Pol kappa, fluorescent DNA synthesis assay, 10 min; note: potency is the fitted concentration of half-maximal effect; % is set by controls: 0 for no effect and ±100 for the full control effect
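Readout: fluorescence, taken kinetically at 0 and 10 min. Conditions: 10 nM Pol kappa, 15 min RT compound preincubation, 50 nM substrate final. Controls: enzyme-free buffer wells.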
PI4K2A inh: qHTS for small molecular inhibitors of PI4K2A; purified PI4K2A, ADP-Glo luminescence, 1 h; active compounds read low; activity change, negative = inhibition, % at 76.9 µM; 420,000 tested, 0.13% active; in the data active = activity change below about -50%; inconclusive = mostly about -30% to -49%;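 note: -100% = wells without enzyme as full effect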
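PI4K2A activity was measured by ADP-Glo luminescence: enzyme (4 ug/mL stock) and phosphatidylinositol (1.2 mM stock) in Tris pH 7.5/MgCl2/EGTA/Triton X-100 buffer were reacted with ATP (300 microM stock) for one hour at ambient temperature.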
PI5P4Ka inh: qHTS for Inhibitors of phosphatidylinositol 5-phosphate 4-kinase (PI5P4K); Phosphatidylinositol 5-phosphate 4-kinase type-2 alpha (Homo sapiens), P48426; 330,000 tested, 1.2% active; PI5P4Kalpha enzyme, ADP-Glo luminescence, 60 min; active compounds read low; max response, %; active = max response of -50% or lower; inconclusive = between -30% and -50%; inactive = -30% or higher; note: value at the top dose of about 77 µM; % is set by controls: 0 for no effect and ±100 for the full control effect
Target sequence (P48426 whole entry, looked up): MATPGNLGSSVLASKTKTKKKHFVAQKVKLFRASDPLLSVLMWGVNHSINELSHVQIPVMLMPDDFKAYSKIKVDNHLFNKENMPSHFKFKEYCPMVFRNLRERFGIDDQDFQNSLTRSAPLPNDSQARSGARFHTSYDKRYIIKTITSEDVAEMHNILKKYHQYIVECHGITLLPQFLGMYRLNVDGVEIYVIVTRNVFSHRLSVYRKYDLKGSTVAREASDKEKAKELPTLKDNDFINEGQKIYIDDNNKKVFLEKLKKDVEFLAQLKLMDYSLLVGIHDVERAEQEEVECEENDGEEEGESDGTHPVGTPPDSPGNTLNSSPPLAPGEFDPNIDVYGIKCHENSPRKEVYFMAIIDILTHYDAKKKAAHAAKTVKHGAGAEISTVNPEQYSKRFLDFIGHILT
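Quantitative HTS of the MLSMR library against PI5P4Kalpha with substrate. ATP added last at 5 microM final; room temperature, 60 minutes. Remaining ATP depleted, ADP converted and read as luminescence.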
POLH inh: qHTS for Inhibitors of Polymerase Eta | AID 588591, 2011 | DNA polymerase eta (Homo sapiens), Q9Y253 | Potency, µM (titrated, usually from 114 µM), inactives show at the top dose activity change, negative = inhibition, hits mostly inhibitors | recombinant Pol eta, fluorescent DNA replication assay | 390,000 tested, 1.2% active; note: potency is the fitted concentration of half-maximal effect; % is set by controls: 0 for no effect and ±100 for the full control effect
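Fluorescent replication assay: 50 nM final substrate added after a 15 min room-temperature compound preincubation with 10 nM enzyme. Signal taken at 0 min and again at 10 min.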
ADP-Glo interf: qHTS for Inhibitors of PI5P4K: ADP-Glo counter assay; AID 743285, 2014; Potency, µM (titrated, usually from 76.9 µM), inactives show top-dose activity change, negative = inhibition, most hits filed as inhibitors; shares compounds with PI5P4Ka inh; 1,100 tested, under 10 active; ADP-Glo detection counter-screen, luciferase luminescence, no enzyme
* marks the source's active call; other numbers are inactive results; i = inactive; ? = inconclusive; . = not tested or not shown; [ ] = another dose, or the depositor's remark. Unless noted, calls come from the whole dose curve; as a rule, active = well fitted curve in the direction sought with a large enough effect; inconclusive = small, poorly fitted or top-dose-only effect, or another doubt; inactive = no such curve, though single readings can be large; an effect the other way counts as inactive or inconclusive.

SMILES	Pol beta inh	Pol iota inh	POLK inh	PI4K2A inh	PI5P4Ka inh	POLH inh	ADP-Glo interf
CCCNC(=O)C1(C)CCCN(C(=O)c2cc(C)nn2C(C)(C)C)C1 (stereo not drawn)	.	.	.	4	-71*	.	2%
CC(C)C[C@H]1CN(CCCC[C@H]2CNC(=O)C(=O)N2Cc2ccccc2)C(=O)C(=O)N1CC1CCCCC1	.	.	.	0	4	.	.
CCc1ccc(C2CC(=O)N3CN(c4ccccc4)CSC3=C2C#N)cc1 (stereo not drawn)	40µM*	?	-18%	-9	-95*	-3%	2%
COc1cc2nc(Nc3ccc(C)c(Cl)c3)nc(N)c2cc1OC	-16%	18%	0%	1	-60*	-26%	4%
COC(=O)C(C)N1C(=O)S/C(=C/c2cc(C)n(-c3ccccn3)c2C)C1=O (stereo not drawn)	4%	-5%	0%	-3	3	-11%	.
N#CC1=C2SCN(c3ccc(F)cc3)CN2C(=O)CC1c1cccc(F)c1 (stereo not drawn)	4%	-16%	-12%	-6	-59*	8%	3%
Cc1ccccc1NC(=O)Cc1nc(COC(=O)c2ccc(NC(N)=O)cc2)cs1	.	36%	-10%	-3	-56*	?	-3%
COc1cccc(-c2cnc3c(NC=O)cc(-c4ccccc4)cn23)c1	.	.	.	0	?	.	.
CC(=O)Nc1ccc(NC(=S)Nc2ccc(Br)cc2)cc1	-18%	?	?	5	-75*	-99%	-3%
O=c1oc2c(O)cccc2cc1-c1nc2ccccc2[nH]1	5%	?	-16%	-8	?	?	-9%
CCN(CC(=O)Nc1ccc(NC(C)=O)cc1)Cc1c(O)ccc2cc(Br)ccc12	-1%	45%	-13%	4	-71*	-24%	-5%
O=C(c1cc2nc(C3CC3)cc(C(F)F)n2n1)N1CCOCC1	50µM*	?	79µM*	-3	-63*	13µM*	-12%
CCCNC(=O)N(C)C[C@@H]1Oc2ncc(-c3ccncc3)cc2C(=O)N([C@H](C)CO)C[C@@H]1C	.	.	.	-21	-56*	-16%	-4%
Cc1ccc(NC(=O)CN(C)C(=O)COc2ccc(C(=O)c3ccc(F)cc3)cc2)cc1	18%	?	?	-7	-2	?	5%
COC(=O)CN(Cc1cn(Cc2ccccc2)nn1)S(=O)(=O)c1ccccc1Br	.	.	.	3	.	.	.
CCOC(=O)c1ccc(N2N=C(C)/C(=C/C=C/c3ccco3)C2=O)cc1	?	?	-25%	-3	-11	-14%	.
CCCN1CNc2c(c(=O)[nH]c(=S)n2Cc2ccc(OC)c(OC)c2)C1	.	?	-12%	.	.	.	.
CC(C)(C)c1ccc(CNc2nc(-c3ccccn3)nnc2-c2ccccc2)cc1	.	.	.	-3	.	.	.
CC(=O)NNC(=O)CN1C(=O)/C(=C/c2ccccc2)SC1=S	-7%	-11%	-15%	5	1	-10%	.
N[C@H](C(=O)O)c1ccc(O)cc1	.	.	.	i	.	.	.
Cc1oc(-c2ccc(Cl)cc2)cc1C(=O)N1CCC1(C)C(=O)O (stereo not drawn)	.	.	.	-5	-52*	.	-4%
Cc1cc(C)n(CCC(=O)Nc2ccc(Cl)cc2)n1	?	-15%	-13%	1	.	-21%	.
CCc1c(C)sc(NC(=O)Cn2nc(C)c([N+](=O)[O-])c2C)c1C(N)=O	19%	75%	-4%	5	-58*	-15%	0%
CC(C)(C)OC(=O)N1CCCC1C(=O)NC1COC2CC(n3ccc(=O)[nH]c3=O)OC12 (stereo not drawn)	.	23%	17%	.	.	.	.
CC(=O)Oc1ccc(C(=O)Nc2cccc(C(=O)Nc3ccccc3C(=O)O)c2)cc1	4%	-8%	-7%	-5	-51*	9%	3%
SMILES	Pol beta inh	Pol iota inh	POLK inh	PI4K2A inh	PI5P4Ka inh	POLH inh	ADP-Glo interf
COc1ccc(-c2nnc(C)c3nocc23)cc1	34%	?	-22%	?	-66*	?	-10%
O=c1oc2ccccc2cc1-c1csc(Nc2nc3ccc(F)cc3s2)n1	-8%	.	.	.	.	.	.
Cc1ccc(C)c(NC(=O)c2ccc3c(c2)N(Cc2ccc(F)cc2)C(=O)CS3=O)c1 (stereo not drawn)	0%	?	-97%	-3	-58*	?	0%
C=CCNc1nc(NCC=C)nc(N2CCN(C(c3ccc(F)cc3)c3ccc(F)cc3)CC2)n1	.	.	.	0	.	.	.
CCOC(=O)C1=C(CC)Nc2ccccc2N=C1NC(=O)c1ccc(S(=O)(=O)N(C)C)cc1	-1%	?	-11%	0	-51*	-8%	1%
COc1ccc(-c2nc3sc(CCNC(=O)C(=O)Nc4ccc(OC)c(OC)c4)c(C)n3n2)cc1	23%	5%	-6%[60.1 µM]	1	.	8%	.
S=c1[nH]nc(-c2n[nH]c3c2CCC3)n1N=Cc1ccco1	.	.	.	1	.	.	.
O=C(Cn1c(=O)nc(-c2ccccc2)c2ccccc21)NCc1ccc(Cl)cc1	-12%	-17%	-10%[60.1 µM]	5	.	-6%	.
CCOc1ccc(S(=O)(=O)Nc2ccc(O)c(Sc3ncn[nH]3)c2)cc1	-4%	-12%	6%	3	1	-8%	.
COc1cc2nc(N(C)CCCNC(=O)[C@@H]3CCCO3)nc(N)c2cc1OC	.	.	-11%[12 µM]	.	.	.	.
Cc1ccsc1C(=O)Nc1ccc(OCc2ccccc2)cc1	6%	-10%	0%	?	-17	-9%	.
C[n+]1cccc(C2C(C#N)=C(N)Oc3c2ccc2ccccc32)c1 (stereo not drawn)	7%	109%	-23%	-4	-8	-14%	.
COC(=O)Cc1c(C)nc2nc(-c3ccc(C)cc3)[nH]n2c1=O	37%	-15%	4%	-4	-72*	1%	-3%
COc1cc(/C=N/n2nnnc2N)ccc1OCc1c(C)no[n+]1[O-]	-1%	14%	-8%	-2	-3	-4%	.
Oc1ccc(Nc2nc(-c3ccccc3)nc3ccccc23)cc1	8%	97%	-5%	-3	-1	-9%	.
CC(C)C(NC(=O)[C@H](Cc1ccccc1)NC(=O)OCc1ccccc1)P(=O)(O)OC(Cc1ccccc1)C(=O)O (stereo partly drawn)	.	.	.	-12	.	.	.
Cc1nc2sc(-c3ccccc3)cc2c(=O)n1-n1cccc1	-2%	-2%	-15%	-1	3	4%	.
CCN(CC(=O)NC(C)(C)C)Cc1cc(=O)n2c(-c3ccccc3)csc2n1	?	45µM*	-42%	-8	-74*	?	3%
